# Assay outcomes: PubChem, National Center for Advancing Translational Sciences (NCATS)
# The list is not random: actives were taken first. Their share in the collection is about 5.7%.
# DRD3 antagonist: antagonists of human D3 dopamine receptor. P35462. D3R cells, DiscoveRx beta-arrestin luminescence, antagonist mode; hits give low values. max response, negative = inhibition, %. hit rate 2.5% among 360,000; in the data active = max response below about -50%; inconclusive = no clear call, values can overlap the other calls
#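 Cells expressing the human receptor were seeded at 1500 cells/well, incubated overnight at 37 degrees C in 5% CO2, then exposed to library compounds with dopamine controls for 90 minutes at 37 degrees C before luminescent detection.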
# GLP1R ag: activates the human GLP-1 receptor | AID 624172 | Potency, µM (titrated, usually from 45.6 µM), actives largely listed as activators | hit rate 0.007% among 380,000 | P43220 | HEK293 GLP-1R CRE-luciferase, luminescence, 4-6 h; cells express a hypersensitive GLP-1R form
# ClpP mod: qHTS Assay for Activators of ClpP; hit rate 1.9% among 340,000; Potency, µM (doses to about 57.5 µM); purified B. subtilis ClpP, FRET peptide cleavage, 20 min; AID 651965, 2013; active = well fitted falling curve with a large enough effect; inconclusive = small, poorly fitted or top-dose-only effect; inactive = no such curve, though single readings can be large or run the other way; also: the source files actives as falling curves though it sought activators and does not explain the sign; nearly all actives have a fitted effect of over 65% in size
#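 ClpP 10 microg/mL final, pH 8 Tris/KCl buffer with BSA, glycerol, Tween-20; compound pinned in; FRET-FV substrate; RT 20 min; Ex320/Em430; ΔFRET vs ADEP 5.8 microM, DMSO, no enzyme.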
# GLP-1R inv ag: GLP-1 receptor (human) inverse agonism. hit rate 1.6% among 410,000. HEK293 GLP-1R CRE-luciferase, luminescence, 24 h; GLP-1R form is constitutively active. AID 624417. Potency, µM (top dose mostly 38.3 µM), hits mostly inhibitors; also: nearly all actives have a fitted effect of over 55% in size
#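 qHTS in 1536-well format: reporter HEK293 cells expressing constitutive GLP-1R activity in DMEM + 10% Nu serum, 24 hr with compounds at 37 deg C, luminescence read after 12 min with detection reagent.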
# GLP1R cytotox: cytotoxic in the GLP-1 receptor inverse agonist counter-screen; Potency, µM (titrated, usually from 38.3 µM), hits mostly inhibitors; HEK293 cAMP-luciferase reporter cells, luminescence, 24 h; AID 624418; hit rate 0.13% among 410,000;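 also: loss of luciferase light is scored as toxicity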
#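 MLSMR compounds, 24 hr on cells at 37 deg C/5% CO2; luminescence after luciferase reagent (12 min RT). Inhibition counted as the undesired cytotoxic outcome.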
# D3 ag: agonists of human D3 dopamine receptor; max activation, %; D3R DiscoveRx beta-arrestin cells, luminescence, 90 min; hit rate 0.58% among 410,000; in the data active = max activation above about 30%
#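 Agonist-mode cell screen: cells plated at 1500/well and incubated overnight at 37 °C, then exposed to library compounds for 90 min at 37 °C. Detection reagent was added for 30–60 min at room temperature, and luminescence was read.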
# Numbers stand for hits; i = inactive; ? = inconclusive; nt = no result given. Unless noted, calls follow the shape of the dose curve; as a rule, active = well fitted curve in the direction sought with a large enough effect; inconclusive = small, poorly fitted or top-dose-only effect, or another doubt; inactive = no such curve, though single readings can be large; an effect the other way counts as inactive or inconclusive.
SMILES,DRD3 antagonist,GLP1R ag,ClpP mod,GLP-1R inv ag,GLP1R cytotox,D3 ag
CC(C)c1ccc(CNc2n[nH]c(-c3ccco3)n2)cc1,nt,nt,i,i,i,i
O=C(Nc1cccc(C(F)(F)F)c1)c1ccc2c(c1)nnn2C1CCCC1,nt,nt,i,i,i,i
CC(=O)NC(CCS(C)(=O)=O)C(=O)Nc1ccccc1Cl (centres undefined),i,i,15.8µM,i,i,i
COc1cccc(-c2nc(-c3ccc(-c4ccccc4)nc3OC)no2)c1,nt,nt,25µM,i,i,i
CCOC(=O)CCSCC(=O)N1N=C(c2cccs2)CC1c1ccc(C)cc1 (centres undefined),i,i,28.2µM,?,i,i
CC1=C(C(=O)N2CCOCC2)C(c2ccccc2F)C2=C(CC(C)(C)CC2=O)N1 (centres undefined),i,i,14µM,i,i,i
CCOC(=O)CCCCN(Cc1ccccc1F)S(=O)(=O)c1ccc(F)c(C(=O)Nc2cc(Cl)cc(Cl)c2)c1,nt,nt,?,?,i,i
COc1ccc(-c2ccc(-c3noc(-c4cccc(OC)c4)n3)c(OC)n2)cc1,i,i,3.2µM,i,i,i
COc1ccc(OC)c(/C=C/c2ccc3ccccc3[n+]2C)c1,nt,nt,i,nt,nt,nt
CC1=NN(C(=O)c2cccnc2)C(O)(C(F)(F)F)C1 (centres undefined),i,i,nt,?,?,i
O=C(c1ccco1)N1CCN(CC(O)Cn2c3ccccc3c3ccccc32)CC1 (centres undefined),i,i,28µM,?,i,i
O=C(COC(=O)c1ccc(C(F)(F)F)cc1)NC(=O)C1CCCCC1,nt,nt,i,nt,nt,nt
COc1ccc2nc(/N=C(\N)NC(=O)N3c4ccccc4Sc4ccccc43)nc(C)c2c1,i,i,?,i,i,i
Fc1cc(Br)ccc1NC(=S)Nc1ccccc1,i,i,28µM,i,i,i
COc1cc2c(cc1OC)n(Cc1ccc([N+](=O)[O-])cc1)c(=O)n1nc(-c3ccccc3)nc21,nt,nt,i,i,i,i
COc1cc(-c2ccc3oc(-c4cccc(C)c4)c(C#CC4(O)CCCCC4)c3c2)cc(OC)c1OC,i,i,i,?,i,42
CC(C)c1cccc(-c2csc(C(C)(O)c3ccccc3)n2)c1 (centres undefined),-57,i,i,?,i,i
CC(C)(C)c1ccc(OCCSc2nc(-c3cccs3)nc3cc(=O)[nH]n23)cc1,nt,nt,i,i,i,37
CC(C)Cc1ccc(S(=O)(=O)NCc2nc3cccnc3n2Cc2ccccc2)cc1,nt,nt,i,i,i,i
Cc1cccc(CN2CCN(c3ccccn3)CC2)c1,?,i,i,i,i,i
CCc1c(C)c2ccc3c(c2oc1=O)CN(Cc1ccccc1)CO3,nt,i,i,i,i,i
Cc1c(C(=O)NCc2ccc(F)cc2)oc2ccc(S(=O)(=O)N3CCCCC3)cc12,nt,nt,i,10µM,i,i
Cc1ccc(C)c(CSc2nc3ccncc3n2CC(=O)Nc2ccc(N(C)C)cc2)c1,nt,nt,i,?,i,i
Cc1ccc(S(=O)(=O)NNC(=S)Nc2ccc(Cl)cc2)cc1,i,i,28.2µM,?,?,i
CN(CC(=O)Nc1ccc(F)cc1Cl)Cc1cccs1,i,i,nt,?,i,i
SMILES,DRD3 antagonist,GLP1R ag,ClpP mod,GLP-1R inv ag,GLP1R cytotox,D3 ag
Cc1ccc([N+](=O)[O-])c(OCCN2CCc3ccccc3C2)c1,-60,i,i,?,i,i
CCN(CC)c1nc(C=Cc2ccc(N(C)C)cc2)c2nccnc2n1,i,i,i,i,i,i
Cn1nnc2cc(C(=O)NCc3ccc4c(c3)OCO4)ccc21,i,i,i,i,i,i
CCN(CC)CC#CCC(O)(c1ccccc1)c1ccc(Br)cc1 (centres undefined),i,i,i,10µM,i,i
O=C1C(Cl)=C(N2CCOCC2)C(=O)N1c1ccc(Br)cc1,-69,i,i,i,i,i
COc1nc(-c2ccc(C)cc2)ccc1-c1noc(-c2ccccc2Br)n1,nt,nt,i,i,i,i
Clc1cccc(N/N=C/c2ccc(N3CCOCC3)s2)c1,i,i,i,2.8µM,?,i
O=C(CN1CCN(Cc2ccccc2Cl)C1=O)NCc1ccccc1Cl,nt,i,i,?,i,i
C=CCOc1nc2c(c(=O)n(C)c(=O)n2C)n1Cc1ccc(Cl)cc1,i,i,i,i,i,i
CCOC(=O)c1c(C)[nH]c(C)c1S(=O)(=O)NCC1CCN(Cc2ccccc2F)CC1,i,i,i,i,i,i
COc1cc2c(NC3CCN(C)CC3)nc(N3CCCCC3)nc2cc1OCCOCCN(C)C,nt,nt,i,nt,nt,nt
COc1ccc(NC(=O)N(Cc2cc3cc(C)ccc3[nH]c2=O)CC2CCCO2)cc1 (centres undefined),i,i,i,i,i,i
CCOC(=O)C1CCCN(C(=O)c2ccc3nc(-c4ccccc4)c(-c4ccccc4)nc3c2)C1 (centres undefined),i,i,i,?,i,i
CCN(Cc1nc2ccccc2c(=O)[nH]1)C(=O)COc1ccccc1Cc1ccccc1,i,i,nt,13µM,i,i
Cn1cc(C(=O)N2CCN(C(=O)c3ccco3)CC2)c2c3ccccc3n(C)c2c1=O,i,i,14µM,i,?,i
CCOC(=O)c1c(NC(=O)c2ccn(CC)n2)sc2c1CCCC2,i,i,25µM,i,i,i
O=C(CSc1n[nH]c(-c2ccc(F)cc2)n1)NCc1ccccc1Cl,nt,nt,i,i,i,i
Cc1oc(-c2ccccc2)nc1CNC(=O)Nc1ccccc1,nt,nt,i,?,i,i
Cc1ccccc1OCCNC(=S)Nc1ccccc1,i,i,i,?,?,i
CC(C)CCN(C(=O)Nc1ccc(Cl)cc1)C1CCN(C(C)C)CC1,-59,i,nt,?,i,i
CC(O)(c1cccc(F)c1)c1nc(-c2ccccc2)cs1 (centres undefined),-89,i,i,?,i,i
CCN(CC)CCNC(=O)c1ccc2c(c1)NC(=O)C(CS(=O)(=O)Cc1cccc(Br)c1)N2 (centres undefined),nt,nt,7.94µM,i,i,i
OCCNCc1cc(Br)ccc1OCc1ccc(Cl)cc1,i,i,i,?,i,i
